Data as given in PubChem BioAssay AID1159580 (chemical genetic matrix, 2015).
The campaign covered roughly 5,500 compounds. About 2,000 (36%) were called active. Inconclusive results (about 18%) are left out. No stated cut-off is given here; in the data, active means normalized growth mostly below about 0.91 (no sharp cut-off); inconclusive means no clear call, values can overlap the other calls; inactive means mostly above about 0.92. This is one part of the list.

Experiment: chemical genetic growth profiling, strain panel (AID 1159580);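 further: tested at 20 µM; growth read once vehicle control cultures reached saturation at 30 °C; 1 = growth at the plate median or of vehicle wells; lower values mean less growth of the strain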
Details: growth OD

Measured: normalized growth

COc1cc(OC)c2c(c1)O[C@H](c1cc(OC)c(OC)c(OC)c1)[C@H](OC(=O)c1cc(OC)c(OC)c(OC)c1)C2
inactive: S. cerevisiae deletion strains, locus YAL013W, strain DEP1, active compounds read low 1.01 | S. cerevisiae deletion strains, locus YBR021W, strain FUR4, active compounds read low 0.998 | S. cerevisiae deletion strains, locus YBR229C, strain ROT2, active compounds read low 1.02 | S. cerevisiae deletion strains, locus YCL029C, strain bik1, active compounds read low 1.01 | S. cerevisiae deletion strains, locus YDL035C, strain GPR1, active compounds read low 0.994 | S. cerevisiae deletion strains, locus YDL074C, strain BRE1, active compounds read low 0.996 | S. cerevisiae deletion strains, locus YDL101C, strain DUN1, active compounds read low 1 | S. cerevisiae deletion strains, locus YDL134C, strain PPH21, active compounds read low 1 | S. cerevisiae deletion strains, locus YDL185W, strain tfp1, active compounds read low 1.01 | S. cerevisiae deletion strains, locus YDL192W, strain arf1, active compounds read low 1 | S. cerevisiae deletion strains, locus YDR101C, strain arx1, active compounds read low 0.999 | S. cerevisiae deletion strains, locus YDR150W, strain NUM1, active compounds read low 1.01 | S. cerevisiae deletion strains, locus YDR162C, strain NBP2, active compounds read low 1 | S. cerevisiae deletion strains, locus YDR318W, strain mcm21, active compounds read low 0.997 | S. cerevisiae deletion strains, locus YDR388W, active compounds read low 1 | S. cerevisiae deletion strains, locus YDR502C, strain sam2, active compounds read low 0.991 | S. cerevisiae deletion strains, locus YEL061C, strain CIN8, active compounds read low 1.01 | S. cerevisiae deletion strains, locus YER110C, active compounds read low 1 | S. cerevisiae deletion strains, locus YER155C, strain BEM2, active compounds read low 1 | S. cerevisiae deletion strains, locus YER167W, strain BCK2, active compounds read low 1.02 | S. cerevisiae deletion strains, locus YGL078C, strain dbp3, active compounds read low 1 | S. cerevisiae deletion strains, locus YGL086W, strain mad1, active compounds read low 0.991 | S. cerevisiae deletion strains, locus YGL248W, strain PDE1, active compounds read low 1.01 | S. cerevisiae deletion strains, locus YGR078C, strain PAC10, active compounds read low 1.02 | S. cerevisiae deletion strains, locus YGR135W, strain pre9, active compounds read low 0.994 | S. cerevisiae deletion strains, locus YGR229C, strain SMI1, active compounds read low 0.993 | S. cerevisiae deletion strains, locus YGR252W, strain gcn5, active compounds read low 0.933 | S. cerevisiae deletion strains, locus YHR030C, strain SLT2, active compounds read low 1.01 | S. cerevisiae deletion strains, locus YHR079C, strain IRE1 (second series), active compounds read low 1 | S. cerevisiae deletion strains, locus YHR094C, strain hxt1, active compounds read low 0.996 | S. cerevisiae deletion strains, locus YHR129C, strain ARP1, active compounds read low 1.01 | S. cerevisiae deletion strains, locus YHR200W, strain rpn10, active compounds read low 0.999 | S. cerevisiae deletion strains, locus YIL066C, strain RNR3, active compounds read low 0.997 | S. cerevisiae deletion strains, locus YIL073C, strain SPO22, active compounds read low 0.995 | S. cerevisiae deletion strains, locus YIL125W, strain kgd1, active compounds read low 1 | S. cerevisiae deletion strains, locus YIR030C, strain dcg1, active compounds read low 1.01 | S. cerevisiae deletion strains, locus YJL095W, strain BCK1, active compounds read low 1.01 | S. cerevisiae deletion strains, locus YJL134W, strain LCB3, active compounds read low 1.01 | S. cerevisiae deletion strains, locus YJL168C, strain set2, active compounds read low 1 | S. cerevisiae deletion strains, locus YJL187C, strain SWE1 (second series), active compounds read low 1 | S. cerevisiae deletion strains, locus YJR043C, strain POL32, active compounds read low 0.992 | S. cerevisiae deletion strains, locus YJR075W, strain HOC1, active compounds read low 1 | S. cerevisiae deletion strains, locus YKL009W, strain mrt4, active compounds read low 0.983 | S. cerevisiae deletion strains, locus YKL068W, active compounds read low 1.01 | S. cerevisiae deletion strains, locus YKL085W, strain MDH1 (second series), active compounds read low 0.993 | S. cerevisiae deletion strains, locus YKL085W, strain MDH1, active compounds read low 0.993 | S. cerevisiae deletion strains, locus YKL190W, strain CNB1, active compounds read low 0.998 | S. cerevisiae deletion strains, locus YKR001C, strain vps1, active compounds read low 0.99 | S. cerevisiae deletion strains, locus YLR039C, strain RIC1, active compounds read low 1.01 | S. cerevisiae deletion strains, locus YLR058C, strain SHM2, active compounds read low 1.01 | S. cerevisiae deletion strains, locus YLR102C, strain apc9, active compounds read low 1 | S. cerevisiae deletion strains, locus YLR262C, strain YPT6, active compounds read low 1.02 | S. cerevisiae deletion strains, locus YLR268W, strain sec22, active compounds read low 1.01 | S. cerevisiae deletion strains, locus YLR330W, strain CHS5, active compounds read low 1.01 | S. cerevisiae deletion strains, locus YLR342W, strain FKS1 (second series), active compounds read low 1 | S. cerevisiae deletion strains, locus YLR371W, strain rom2, active compounds read low 1.01 | S. cerevisiae deletion strains, locus YLR418C, strain cdc73, active compounds read low 0.973 | S. cerevisiae deletion strains, locus YML016C, strain PPZ1, active compounds read low 1 | S. cerevisiae deletion strains, locus YML032C, strain rad52, active compounds read low 0.992 | S. cerevisiae deletion strains, locus YML124C, strain tub3, active compounds read low 1 | S. cerevisiae deletion strains, locus YMR078C, strain ctf18, active compounds read low 1 | S. cerevisiae deletion strains, locus YMR223W, strain ubp8, active compounds read low 0.994 | S. cerevisiae deletion strains, locus YMR263W, strain SAP30, active compounds read low 1 | S. cerevisiae deletion strains, locus YMR307W, strain GAS1, active compounds read low 0.951 | S. cerevisiae deletion strains, locus YNL067W, strain RPL9B, active compounds read low 1.01 | S. cerevisiae deletion strains, locus YNL128W, strain TEP1, active compounds read low 1.02 | S. cerevisiae deletion strains, locus YNL153C, strain GIM3, active compounds read low 1.01 | S. cerevisiae deletion strains, locus YNL233W, strain BNI4, active compounds read low 1 | S. cerevisiae deletion strains, locus YNL250W, strain rad50, active compounds read low 1 | S. cerevisiae deletion strains, locus YNL271C, strain bni1, active compounds read low 1.01 | S. cerevisiae deletion strains, locus YNL298W, strain CLA4, active compounds read low 1.01 | S. cerevisiae deletion strains, locus YNL307C, strain MCK1, active compounds read low 1 | S. cerevisiae deletion strains, locus YNL322C, strain KRE1, active compounds read low 1 | S. cerevisiae deletion strains, locus YNR052C, strain pop2, active compounds read low 1.01 | S. cerevisiae deletion strains, locus YOL006C, strain TOP1, active compounds read low 0.983 | S. cerevisiae deletion strains, locus YOL012C, strain htz1 0.884 | S. cerevisiae deletion strains, locus YOL147C, strain pex11, active compounds read low 0.996 | S. cerevisiae deletion strains, locus YOR061W, strain CKA2, active compounds read low 1 | S. cerevisiae deletion strains, locus YOR069W, strain VPS5, active compounds read low 0.999 | S. cerevisiae deletion strains, locus YOR136W, strain idh2, active compounds read low 0.997 | S. cerevisiae deletion strains, locus YOR144C, strain elg1, active compounds read low 1 | S. cerevisiae deletion strains, locus YOR184W, strain ser1, active compounds read low 0.987 | S. cerevisiae deletion strains, locus YOR316C, strain cot1, active compounds read low 1 | S. cerevisiae deletion strains, locus YPL055C, strain LGE1, active compounds read low 0.989 | S. cerevisiae deletion strains, locus YPL241C, strain CIN2, active compounds read low 0.986 | S. cerevisiae deletion strains, locus YPR119W, strain clb2, active compounds read low 0.995 | S. cerevisiae deletion strains, locus YPR141C, strain kar3, active compounds read low 1 | S. cerevisiae deletion strains, locus YPR163C, strain tif3, active compounds read low 0.997 | S. cerevisiae deletion strains, locus YPR167C, strain met16, active compounds read low 1.01 | S. cerevisiae deletion strains, strain wtn01, active compounds read low 0.992 | S. cerevisiae strains, strain wild type, active compounds read low 1.01
